According to the supplement of paper PMC11417369:
± gives the standard deviation of the averaged measurements. Whole data set: some 25,000 sequences, median “ln(normalized median fluorescence intensity)” near 8.6, cut for the highest 2% near 10. This is one part of a sample in which the highest values are shown more often than they occur.

Tested on: PfAP2-EXP AP2 domain (GST-tagged)
Assay: gcPBM binding intensity (ln(normalized median fluorescence intensity)); higher = stronger DNA binding
How it was run: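 The binding buffer was 1× PBS containing 1% milk, 0.2 mg/ml BSA, 0.5% salmon testes DNA and 0.03% Triton X-100. In it, GST-tagged P. falciparum DNA-binding domains expressed in E. coli were applied for 1 h to an Agilent 4 × 180k array of primer-extended double-stranded 36-bp intergenic genomic probes plus negative controls. Binding intensity, read with Alexa488 anti-GST antibody and a 488 nm scan, is the highest Masliner-normalised natural-log median intensity across replicate spots of either probe orientation.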

Row | Sequence | gcPBM binding intensity (ln)
1 | TTTTTTTTTTTGATGGTGCAATATATTAAATAGAAA | 8.86 ± 0.28
2 | ATTTCTTCTTTTTTTGTGAAACTGGAATATATATAT [XGTACX_negctrl_site527] | 9.17 ± 0.057
3 | ATAATCATAAAATAAACACACATATATAAATATATT [CACACA_site276] | 8.27 ± 0.47
4 | AAATGTACAGGACGCACACACATATATATATATATA [CACACA_site3674] | 10.4 ± 0.81
5 | TATAGGTATATATTATGTACTTATAATTATATAGAT [XGTACX_site1912] | 8.52 ± 0.35
6 | AGTATAGATGTATACACACACCAAACGTTAAAAAAA [CACACA_site7443] | 8.71 ± 0.53
7 | ATAAAAATATTATAAGCACACATATATATATATATA [CACACA_site8781] | 10.2 ± 0.34
8 | AAAAGTCTTCAAATTTGTACATATATATATATATAT [XGTACX_site3404] | 10.29 ± 0.092
9 | CATACATACATACATACACACATACAGATATATATA [CACACA_site4890] | 9.15 ± 0.32
10 | ATATATAATCATCACACATGCAGCCCTGATGAAAAA [TGCATGCA_site687] | 8.77 ± 0.38
11 | ATAAATCTACACCGCACACAAAAACAACAAATATTA [CACACA_site5396] | 8.64 ± 0.58
12 | AAAAAAAAAAAAAAGCGTACAAATAAAATATATTTA [XGTACX_site7195] | 8.52 ± 0.49
13 | TATACATATATTATATGTACATATATATATAATATA [XGTACX_site2942] | 8.29 ± 0.28
14 | TATTATATATTAAATGCATGTAAAAATAATATTAAA [TGCATGCA_site643] | 9.24 ± 0.44
15 | ATTTATATTTTTTAATGTACATTTATATGTATACAA [XGTACX_site4555] | 8.78 ± 0.41
16 | TTTTTATTTATATGATACTTATATATATATATATAT [CACACA_negctrl_site462] | 10.2 ± 0.16
17 | AAGATATGAGGGAATACACACATATTTATATTTATA [CACACA_site6846] | 8.26 ± 0.38
18 | ATATATATATATATATGTACATATTTTTTATTTTAT [XGTACX_site5761] | 10.1 ± 0.5
19 | GTATGTATATATGTATGTACTTATGTATCATTATTA [XGTACX_site2438] | 8.35 ± 0.26
20 | TTTTTTTTTTTTTTTTTTTTACGATATATTTTAAAA [XGTACX_negctrl_site401] | 8.03 ± 0.67
21 | TTATTAATATTGCATGCACACTATATAATAATTGAA [CACACA_site8258] | 10.11 ± 0.057
22 | TTTATATTTATATAAATATAATATATATGAATTATA [XGTACX_negctrl_site466] | 8.19 ± 0.51
23 | ATTATATAATAATGCATGCACCTTATTTTCATTTCA [GTGCAC_site9922] | 9.99 ± 0.19

Row | Sequence | gcPBM binding intensity (ln)
24 | AAAAAATGGCTAGTTTGTACACAAAAGTTATTGCAT [XGTACX_site5381] | 8.43 ± 0.33
25 | GATTTATATTTTAAAAGTACAAGTTAAAATAAAAGT [XGTACX_site7059] | 8.74 ± 0.33
26 | TATAAATAGAGGAAGCGTACATATATATATATATAT [XGTACX_site4993] | 10.1 ± 0.37
27 | AGTTTAATTTTGTATACACACATTTGAATTATTAAT [CACACA_site7625] | 8.77 ± 0.5
28 | AAATATTACCATGTGAAAATTTTACTGCAACATGAA [TGCATGCA_negctrl_site609] | 8.71 ± 0.38
29 | TATAATGAGGATAATAGTACATATGAATACAAAAAA [XGTACX_site3665] | 8.86 ± 0.45
30 | TTTTTATTTATATATATATATATATATTATATATAA [CACACA_negctrl_site1654] | 8.34 ± 0.36
31 | TACACAAGCAGACACACACACATATATATATATATA [CACACA_site1270] | 10.1 ± 0.53
32 | TTTAATCATATGTTATATAATAAGCCCCCCCCCCAA [CACACA_negctrl_site486] | 11 ± 0.12
33 | TTGTATATATATGGAAAAATATATATATATATATAT [GTGCAC_negctrl_site591] | 10.3 ± 0.29
34 | AAATGGAGTTAATATTGTACATATATATATATATAT [XGTACX_site5452] | 10.3 ± 0.18
35 | GACATATTCCCCCCCACACACACACCCACATACATA [CACACA_site2302] | 10.8 ± 0.11
36 | ATATTGGAGCACAACACACACAAGTATATATATGGA [CACACA_site1546] | 8.8 ± 0.47
37 | TATAAATATATATATACACACACATACACAAAAAAA [CACACA_site9191] | 8.96 ± 0.54
38 | ATATATTTTTACCATACACACATATAACAAATATAT [CACACA_site7706] | 8.75 ± 0.44
39 | TACGTGAAATTATATACACACATAAATATGTCTGTA [CACACA_site3122] | 8.16 ± 0.36
40 | AATATAAAATCAAGAAATTAAAAAAAAACAGAAAAC [CACACA_negctrl_site1004] | 8.93 ± 0.49
41 | GTACAAATGTTGTGTATATATACACACATACATATA [XGTACX_negctrl_site276] | 8.69 ± 0.33
42 | TTTTTATTGTTATAGTTATAATATATTATTTGATTA [XGTACX_negctrl_site27] | 8.44 ± 0.4
43 | AATAAAAAACATGAAAGTACTTTAAAAAAGGTAATA [XGTACX_site1897] | 8.9 ± 0.45
44 | AAAATACCCGGACACACACACATATATATATATATT [CACACA_site6137] | 8.83 ± 0.31
45 | AAACATAAGAAACACACACACATATATATATATATA [CACACA_site3642] | 10.1 ± 0.35
46 | ATATAAGTACGGCATGCATGCACATTTTTTTATTCC [TGCATGCA_site101] | 10.3 ± 0.23

Row | Sequence | gcPBM binding intensity (ln)
47 | TATAACATAGGACACACACACATACATACACAAAAA [CACACA_site5062] | 8.94 ± 0.35
48 | AGATTTAAATATCATACACACTTTATCTATAATACA [CACACA_site6581] | 8.32 ± 0.4
49 | ATATATATATATATATGTACATATATATACATATAT [XGTACX_site6987] | 10.1 ± 0.43
50 | AAATTGGTTCATCAATGTACATGTAAAATAAATCAA [XGTACX_site4795] | 8.88 ± 0.46
51 | ATTTTACATATTTGCACACATATATTTATATACATA [CACACA_site854] | 8.89 ± 0.4
52 | TATATATATATATATACACACATATACATATTGTTT [CACACA_site3499] | 10.2 ± 0.32
53 | AAAAAAGAAAAAAAGTGTACAATATTTATTACATAT [XGTACX_site2277] | 8.08 ± 0.028
54 | TTAAAAAAAAAACACACACACATACACATATATATA [CACACA_site3299] | 8.77 ± 0.33
55 | TACTTACACTGTTTTTGTACTTATTTCCCTTTTATT [XGTACX_site2158] | 9.12 ± 0.6
56 | TTTTTTTTTTTGTTCACACATATATATATATATATA [CACACA_site5376] | 10.2 ± 0.37
57 | TCTATAAAGGAATATACACACATATATATATATATA [CACACA_site410] | 10 ± 0.26
58 | CATATTTGTTGACACACACACATATTTATATAAATA [CACACA_site7648] | 8.74 ± 0.4
59 | TTTTTGTTATTATGTGTGCACATATATATATATATA | 10.3 ± 0.4
60 | TGTATATATAATAAAACACACATTTTTAATGTGCTC [CACACA_site1437] | 8.01 ± 0.3
61 | CTTAAAAAAATATATTGTACATATATATATACAACT [XGTACX_site1281] | 8.33 ± 0.3
62 | TATGTATATTTTTTTGTGCACATATATATATATATA | 10.2 ± 0.26
63 | TAAATTAATAAAAAGTGTACATAATATACATATATA [XGTACX_site8604] | 8.62 ± 0.33
64 | TTTATTAATTTATAGTGTACATATTAATAATATATT [XGTACX_site7949] | 8.35 ± 0.2
65 | TCTTTTAAACAGTACACACACACATCTATATTTATA [CACACA_site6559] | 8.755 ± 0.078
66 | ATATTTTATTATTGTTGTACTTTTTTTTGATTGTTT [XGTACX_site4090] | 8.81 ± 0.42
67 | CATACATATATTATTGCACACATATAAAATACCCCC [CACACA_site9292] | 10.2 ± 0.33
68 | AACCATTATTTCTCTACACACATTTATGTCATTTAC [CACACA_site1499] | 8.86 ± 0.56
69 | AATGAAAGGATGCTGTGTACATATATATATATATAT [XGTACX_site7901] | 10.2 ± 0.49

Row | Sequence | gcPBM binding intensity (ln)
70 | TATTTTTCCATTGGGGGTACATGTGTTATATTTATT [XGTACX_site5914] | 10.4 ± 0.76
71 | AATGTAAAATATATGTGTACATATGTTTATATATAT [XGTACX_site2216] | 8.71 ± 0.23
72 | TTGTATTTTTAAATGACACACACATATATATATATA [CACACA_site8481] | 10.1 ± 0.38
73 | AGAATTATATACACAAGTACATAATGACATATATAT [XGTACX_site5617] | 8.42 ± 0.35
74 | GGGGGGGGAGGGTGAATACACACGTAATAATCATAA [CACACA_site1716] | 10.8 ± 0.15
75 | TATATTCTTTTAAACAGTACACACACACATATATAT [XGTACX_site1701] | 8.96 ± 0.44
76 | TATTGTATCCTTAATGCATGCACCAAATAAAAAAAG [TGCATGCA_site541] | 10.21 ± 0.064
77 | AAAATATAATATAATGCACACATAAAAAAAAAAAAA [CACACA_site7989] | 8.52 ± 0.49
78 | GTTATATTTAAAATAGTGCAATAAAAATAATAATAT | 8.89 ± 0.2
79 | TTGAATAAATTGGAATAAATATAATAAAATAAGGAA [XGTACX_negctrl_site302] | 8.62 ± 0.38
80 | CATATTAATATTATGGGTACATATAAATTTACATTC [XGTACX_site687] | 8.64 ± 0.38
81 | TATAAAAGGAAACACACACACATATATATATATATA [CACACA_site939] | 10.2 ± 0.4
82 | AATAATGTATGAAATAAACACACAAGTAAGTACATA [CACACA_site8776] | 8.85 ± 0.39
83 | TATATTAAGAAACACACACACATATATATATATATA [CACACA_site1609] | 10.2 ± 0.3
84 | AATAAAATACAAAAATGTACAAATATAATATACATA [XGTACX_site279] | 8.34 ± 0.28
85 | TAAATATGAGGGAACACACACATGATATATAAATTC [CACACA_site2400] | 8.81 ± 0.43
86 | TATATTTGGTTTCATTCATTTTTATAGAAATCTCAA [CACACA_negctrl_site1412] | 8.48 ± 0.47
87 | ATATATATATATAGTGCACACATATAAAATATATAT [CACACA_site8884] | 10.29 ± 0.021
88 | GTATATAATTTATATTGTACGCATATTATTATCATT [XGTACX_site7277] | 8.57 ± 0.25
89 | AAAGGATATAGACACACACACACATATATATATATA [CACACA_site2200] | 10.2 ± 0.14
90 | AATAAAAATAAAAGCACACATAAATATATATATATT [CACACA_site1441] | 8.66 ± 0.39
91 | AGTGTGCTCAGCTTAGCACAAATTGGAATACCATGT [CACACA_negctrl_site367] | 8.63 ± 0.4
92 | TACATCTTACTACTTATAATATAATATAGTATGAAT [TGCATGCA_negctrl_site8] | 8.21 ± 0.43
